Yp Topo-I inh: Y. pestis Topo-I inhibition via cleavage products; 0.064% of 360,000 active; Y. pestis Topo-I cleavage product accumulation, plate reader; AID 504884; activity, % at 10 µM; in the data active = activity above about 50%, passing the limit was not always enough
BJeLR lethal: kills HRASV12-expressing BJeLR cells | BJeLR (HRASV12) viability, CellTiter-Glo ATP luminescence, 48 h | inhibition, % (test concentration not listed) | 0.17% of 300,000 active | AID 1554; in the data active = inhibition above about 50%
PrPC surface inh: cell surface PrPC inhibition, primary TR-FRET screen. 0.43% of 370,000 active. TR-FRET read-out. inhibition, % at 13.8 µM; in the data active = inhibition above about 24%; also: 0% = median of the test wells and 100% = reference compound wells
PrP 5UTR inh: inhibition of PrP 5' UTR reporter expression; cell-based PrP 5' UTR mRNA reporter, plate reader; inhibition, % (test concentration not listed); 0.35% of 340,000 active; in the data active = inhibition above about 52%; also: 0 = median of the neutral control wells
CCHFV vOTU inh: blocks the CCHF virus ovarian tumor domain protease; CCHFV vOTU protease, Pep-AMC fluorescence; inhibition, % at 11.5 µM; 0.55% of 370,000 active; AID 651958; in the data active = inhibition above about 30%; also: 0% = vehicle wells with enzyme and 100% = no enzyme wells
PfHsp40 yeast: compounds rescuing yeast from Plasmodium falciparum HSP40 toxicity; S. cerevisiae expressing PfHsp40, growth rescue, ATP luminescence; growth rescue, % at 12.5 µM; 0.68% of 340,000 active; AID 504582; in the data active = growth rescue above about 28%, passing the limit was not always enough;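 also: yeast W303a lacking pdr1 and pdr3 grown in galactose medium; growth measured after three days at 30 °C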
Starred values were filed as active, the others as inactive; nt = not tested or not shown; ! = not active in a repeat. In the library only some 2% were active in any assay of this set; here they are far more common.

SMILES | Yp Topo-I inh | BJeLR lethal | PrPC surface inh | PrP 5UTR inh | CCHFV vOTU inh | PfHsp40 yeast
Cc1ccc(S(=O)(=O)/N=C(\N)Nc2nc(C)c3cc(C)ccc3n2)cc1 | 58* | -4 | 6 | -8 | 3 | 0
O=S(=O)(c1ccc2c(c1)C(=NO)c1cc(S(=O)(=O)N3CCCCC3)ccc1-2)N1CCCCC1 | 13 | 95* | 2 | -3 | -3 | -1
CC(C)CN1C(=O)[C@]2(CC(=O)N(C)C2c2ccccc2)c2cc(-n3cc(CO)nn3)ccc21 (stereo partly drawn) | nt | nt | 5 | nt | 20 | nt
O=C(NCc1cccs1)C1CCN(S(=O)(=O)N2CCCC2)CC1 | 6 | 3 | -6 | -14 | -22 | 33*
Cc1ccc(S(=O)(=O)N(C)c2c(C)ccc(S(=O)(=O)Nc3ccncc3)c2C)cc1 | 4 | -5 | 4 | -3 | 8 | -2
N#Cc1nc(-c2cccs2)oc1NCCc1ccccc1 | 18 | 5 | 10 | -12 | -200 | 106*
O=S(=O)(c1ccc(NC(=S)NCc2cccnc2)cc1)N1CCCCC1 | 0 | 62* | 4 | 1 | -15 | 1
Cc1ccc2nc(Cl)c3nnnn3c2c1 | -1 | 24 | nt | -2 | nt | 85*
CN(C)CC(=O)N[C@H]1C[C@@H]2O[C@@H](CO)CC[C@@H]2O[C@@H]1CCc1ccc(C2=CCCCC2)cc1 | nt | nt | -4 | nt | -1 | nt
Nc1nc(CCl)nc(N(c2ccccc2)c2ccccc2)n1 | -4 | 65* | 0 | nt | -13 | nt
C[C@@H]1CC=C[C@H]2[C@H]1C(=O)N(Cc1ccccc1)[C@H]2c1ccc2ccccc2c1 | 23 | 7 | 7 | -6 | 9 | 1
COc1ccc(OC)c2c1C(=O)C(Cl)=C(Cl)C2=O | 0 | 91* | 1 | -6 | -12 | 613*
COC(=O)C1=C(C)N(Cc2ccc(F)cc2)C(=S)NC1c1cccc(OC)c1 (stereo not drawn) | nt | nt | 20 | nt | 20 | nt
O=C1/C(=C/c2cccc([N+](=O)[O-])c2)CCc2ccccc21 | -2 | 13 | -11 | 4 | 19 | 8
COc1ccc(N2C(=O)CC(SCc3ccc(Cl)cc3)C2=O)cc1 (stereo not drawn) | 27 | -9 | -5 | -24 | 5 | 70*
Cc1ccc(O)c(NC(=O)C2CC(c3c(F)cccc3Cl)=NO2)c1 (stereo not drawn) | 4 | -18 | -3 | -48 | 2 | 36*
C=C(C)COc1ccc(-c2[nH]ncc2-c2ccc(OC)c(OC)c2)c(O)c1 | -2 | 48 | 10 | -16 | 9 | 1
O=C(OCCN1CCCC1)C1(c2ccccc2)CCCC1 | -10 | 0 | 6 | -14 | 1 | 50*!
COc1ccc(C(=O)C2C(c3ccc(-c4ccccc4[N+](=O)[O-])o3)NC(=O)NC2(O)C(F)(F)F)cc1 (stereo not drawn) | 5 | -7 | -7 | -18 | 1 | -1
COC(=O)C1=C(C)NC(C)=C(C(=O)OC)C1c1ccccc1[N+](=O)[O-] | 2 | -11 | 1 | 11 | 0 | 37*
CN(Cc1cn(Cc2ccccc2)nn1)S(=O)(=O)c1ccc(F)cc1Br | nt | nt | -8 | nt | -1 | nt
O=C(NCCC(=O)N1CCCCCCC1)c1ccc(Br)cc1 | -6 | nt | 4 | -9 | 9 | 70*
O=C(Nc1nc(-c2ccccn2)cs1)c1ccc(Cl)s1 | 0 | -4 | 15 | 15 | -3 | -1
O=[N+]([O-])c1cnc(Sc2ccncn2)s1 | -4 | 62* | -5 | 7 | -8 | 20
O=S1(=O)c2ccc(N3CCN(Cc4ccccc4F)CC3)cc2Oc2ccccc2CN1Cc1cn(Cc2cccc(C(F)(F)F)c2)nn1 | nt | nt | -8 | nt | 12 | nt
SMILES | Yp Topo-I inh | BJeLR lethal | PrPC surface inh | PrP 5UTR inh | CCHFV vOTU inh | PfHsp40 yeast
CCC(=O)Nc1cc2c(C)cc(=O)oc2cc1C | 0 | -15 | 0 | -3 | -5 | 36*
CCc1ccc(-c2cc(C(=O)N3N=C(C(F)F)CC3(O)C(F)F)c3ccccc3n2)cc1 (stereo not drawn) | -4 | -3 | 10 | -42 | -6 | 174*
COc1ccc(S[C@]2(C(=O)N3CCCC3)CC(=O)N(c3ccsc3)[C@@H]2c2ccc(OC)cc2)cc1 | nt | nt | -1 | nt | 3 | nt
O=C(COC(=O)c1ccc([N+](=O)[O-])o1)Nc1ccc2c(c1)OCO2 | 8 | nt | -22 | -25 | 13 | 67*
CCc1cccc2sc(N3CCN(C(=O)c4ccc([N+](=O)[O-])o4)CC3)nc12 | 25 | 15 | nt | -56 | nt | 39*
CC(C)=CCc1c(O)cc(O)c2c1OC(c1ccc(O)cc1)CC2=O (stereo not drawn) | -9 | -5 | 5 | -34 | 4 | 262*
CCC(=O)Nc1ccc(SC#N)cc1C | -7 | 5 | 0 | -10 | -13 | 91*
COc1ccc(-c2nnc(SCC(=O)NN=C(C)c3cccc4ccccc34)n2-c2ccccc2)cc1 | nt | nt | -3 | nt | 8 | nt
O=C(NCc1cccs1)C1C2C=CC3(CN(Cc4ccccc4)C(=O)C13)O2 (stereo not drawn) | nt | nt | -1 | nt | -8 | nt
CC(C)COc1ccc(CNC(=S)NCc2ccccc2)cc1 | 19 | -7 | -1 | 0 | -1 | 51*
CCCCCc1ccc(OCCCC[n+]2cccc(C)c2)c(CCCCC)c1 | -2 | 9 | 9 | -12 | 16 | 95*
Cc1[nH]c2ccccc2c1C(=O)c1c(N)[nH]c(C(=O)c2ccc(Br)cc2)c1-c1ccc(Br)cc1 | nt | nt | 0 | nt | 1 | nt
CSC1=N/C(=C\c2cccnc2)C(=O)N1c1ccccc1 | -2 | 7 | 0 | -20 | -3 | -2
CCOC(=O)c1ccc(NC(=O)/C=C/c2cccs2)cc1 | 1 | -2 | 4 | -71 | 23 | 164*
CC(C)c1ccc(NC(=O)O[C@H]2CC[C@@]34CCCN3C(=O)CCC[C@H]4[C@H]2C)cc1 | nt | nt | 2 | nt | nt | nt
CN1C=CC(=C2C(=O)c3ccccc3C2=O)C=C1 | nt | 11 | nt | nt | nt | nt
Cc1nc2ccc(NC(=O)c3c(Cl)cccc3Cl)cc2c(=O)[nH]1 | nt | nt | 5 | nt | 3 | nt
CCCCCCCCCCOC(=O)Cn1c(COc2ccccc2OC)[n+](C)c2ccccc21 | 1 | -17 | 20 | -17 | 25 | 316*
CCOC(=O)[C@@]12CCCC3=C1N(CCC3)C(=O)[C@H]2CC(=O)NCC12CC3CC(CC(C3)C1)C2 | nt | nt | -9 | nt | 6 | nt
CCN(CC)S(=O)(=O)c1ccc(NC(=O)Nc2cccc(C(F)(F)F)c2)cc1 | -3 | 2 | 43* | -25 | 22 | -2
CCCCNC(=O)OC1CCC12CCC(c1ccccc1)CC2 (stereo not drawn) | nt | nt | 3 | nt | 8 | nt
O=C(O)C1CCCCC1C(=O)Nc1ccc(S(=O)(=O)N2CCCC2)cc1 (stereo not drawn) | 4 | -11 | 4 | -9 | -2 | 116*
CN(C)CCCNc1cc(C(C)(C)C)nc2c(-c3ccc(Cl)cc3)cnn12 | -7 | 11 | 0 | -5 | 6 | 44*
CC(=O)CC[C@H]1CC[C@]2(CCCN(C(=O)c3ccccc3)C2)O1 | nt | nt | 4 | nt | 4 | nt
CCCCCc1ccc(OCCCC[n+]2ccccc2)c(CCCCC)c1 | -8 | 22 | nt | -13 | nt | 135*
CCN(CC)c1ccc(/C=N/Nc2nc(C)cc(=O)[nH]2)c(O)c1 | -7 | 67* | 0 | 19 | 10 | 3
COC(=O)[C@]12C[C@H](CC(=O)N3CCOCC3)C(=O)N(Cc3ccco3)C1=C[C@H](C1CCCC1)O[C@@H]2C | nt | nt | 3 | nt | -9 | nt
CCCCCC/C(=N/O)c1ccccn1 | 6 | 3 | -5 | -27 | 10 | 162*
COc1ccc(C(=O)Nc2ccc3[nH]ncc3c2)cc1 | 1 | -1 | -1 | -34 | -11 | 0
Cc1ccc(C(C)NC(=S)NCc2ccc(F)cc2)c(C)c1 (stereo not drawn) | 4 | -3 | 3 | 2 | 21 | 117*
